Here are results for 37 molecules from PubChem BioAssay (Tox21).

“And” between values parts separate entries of the source, which are not always exact repeats. Identical values can stand only once. Results filed as inconclusive are left out. A call without a number means that no potency is given here. The source made the active and inactive calls. Calls come from the whole dose curve; as a rule, active = well fitted curve in the direction sought with a large enough effect in the repeat runs; inconclusive = weak or mixed curves; inactive = no such curve, though single readings can be large; an effect the other way counts as inactive or inconclusive.
Potency is the fitted concentration of half-maximal effect.

Chain of Luciferin 4-monooxygenase (Photinus pyralis) (P08659 whole entry, looked up): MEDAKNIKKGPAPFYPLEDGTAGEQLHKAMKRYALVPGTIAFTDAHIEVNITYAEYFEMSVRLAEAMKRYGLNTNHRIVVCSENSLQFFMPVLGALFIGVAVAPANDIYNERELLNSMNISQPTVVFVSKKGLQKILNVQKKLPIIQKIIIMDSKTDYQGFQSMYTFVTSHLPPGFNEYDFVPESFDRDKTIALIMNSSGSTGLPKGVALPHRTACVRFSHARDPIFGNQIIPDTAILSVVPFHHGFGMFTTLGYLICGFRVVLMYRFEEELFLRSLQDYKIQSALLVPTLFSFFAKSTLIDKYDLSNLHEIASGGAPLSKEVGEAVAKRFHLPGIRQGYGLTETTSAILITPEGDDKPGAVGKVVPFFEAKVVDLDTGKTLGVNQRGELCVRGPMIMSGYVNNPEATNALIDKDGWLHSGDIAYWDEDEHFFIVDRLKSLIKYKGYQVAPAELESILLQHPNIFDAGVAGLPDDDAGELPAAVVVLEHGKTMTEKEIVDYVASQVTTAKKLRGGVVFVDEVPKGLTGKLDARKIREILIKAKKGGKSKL

One assay concerns the target Luciferin 4-monooxygenase (Photinus pyralis) (UniProt P08659). Description: qHTS assay to identify small molecule inhibitors of firefly luciferase (AID 1224835). Note: nearly all actives have a fitted effect of over 25% in size. The conditions noted are these: purified P. pyralis luciferase, luminescence inhibition; series mostly up to 115 µM. The essentials: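 Inhibition of purified Photinus luciferase is measured by luminescence. Substrate levels (D-luciferin, ATP) sit at their KM values. Each compound is tested in a concentration series.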
Turning to `CCOC(=O)C1(c2ccccc2)CCN(CCC(C#N)(c2ccccc2)c2ccccc2)CC1`, the Potency result is “inactive”. As to `FC(Cl)(Cl)Cl`, the Potency result was “inactive”.

Regarding `CC(C)CC(C)(c1ccc(O)cc1)c1ccc(O)cc1`, the Potency entry is “inactive”. The same measure, in the same setting: the value for `CC(=O)Nc1ccc2c(c1)Cc1ccccc1-2` was 28.7 µM (active); that for `Cc1c(Cl)c(=O)oc2cc(OP(=O)(OCCCl)OCCCl)ccc12` was “inactive”; that for `CC(C)[C@H](C(=O)OC(C#N)c1cccc(Oc2ccccc2)c1)c1ccc(OC(F)F)cc1` (stereo not given in full) was “inactive”. The same measure, in the same setting: the same measure for `CCOC(=O)OC1=C(c2cc(C)ccc2C)C(=O)NC12CCC(OC)CC2` (stereo not given): “inactive”; for `C[C@H]1CC[C@@H]2[C@@H](C)[C@H]3[C@H](C[C@H]4[C@@H]5CC=C6CC(O[C@@H]7O[C@H](CO)[C@H](O)[C@H](O[C@@H]8O[C@H](CO)[C@@H](O)[C@H](O)[C@H]8O)[C@H]7O[C@H]7O[C@@H](C)[C@H](O)[C@@H](O)[C@H]7O)CC[C@]6(C)[C@H]5CC[C@]34C)N2C1` (stereo not given in full): “inactive”. The same measure, in the same setting: the value for `Clc1ccc(CCC(Cn2ccnc2)Sc2c(Cl)cccc2Cl)cc1` (stereo not given) was “inactive”; that for `COc1ccc(OC)c(CC(C)N)c1` (stereo not given) was “inactive”; that for `Clc1ccc(-c2ccc(Cl)c(Cl)c2Cl)c(Cl)c1Cl` was “inactive”. For the molecule `Cn1cc(C2=C(c3cn(C4CCN(Cc5ccccn5)CC4)c4ccccc34)C(=O)NC2=O)c2ccccc21`, the Potency result is “inactive”. Same read-out and setting: the value for `CCN` was “inactive”; that for `CCCCCCCCCCCCCN1CC(C)OC(C)C1` (stereo not given) was “inactive”; that for `N#CCCSCCC#N` was “inactive”. Still for that read-out and setting: the same measure for `O=C(O)COc1nc(Cl)c(Cl)cc1Cl`: “inactive”.

As for `O=C1NCN(c2ccccc2)C12CCN(CC1COc3ccccc3O1)CC2` (stereo not given), the Potency entry was “inactive”. Still for that read-out and setting: the same measure for `c1ccc2cc3c(cc2c1)-c1cccc2cccc-3c12`: “inactive”. For the molecule `CCCN(CC)CC1COC2(CCC(C(C)(C)C)CC2)O1` (stereo not given), the Potency entry was “inactive”. The same measure, in the same setting: the value for `CC(C)(C)OO` was “inactive”.

Consider `ClC1=C(Cl)C2(Cl)C3C(Cl)C=CC3C1(Cl)C2(Cl)Cl` (stereo not given), for which the Potency result is “inactive”. Still for that read-out and setting: the same measure for `NNC(=O)c1ccccc1`: “inactive”; for `Fc1cccc(Cl)c1CCl`: “inactive”. The same measure, in the same setting: the same measure for `OC(c1ccc(Cl)cc1)(c1ccc(Cl)cc1)C(Cl)(Cl)Cl`: “inactive”; for `CN(C)c1ccc(N=Nc2ccccc2)cc1`: 0.252 µM (active); for `N#CC(Cl)Cl`: “inactive”. The same measure, in the same setting: the value for `c1ccc2c(c1)[nH]c1cnccc12` was “inactive”; that for `Cc1ccc(OP(=O)(Oc2ccccc2)Oc2ccccc2)cc1` was “inactive”. Consider `FC(F)(F)c1cccc(C2=CCN(CCc3ccc4ccccc4c3)CC2)c1`, for which the Potency entry is “inactive”.

As for `BrC(Br)Br`, the Potency result is “inactive”. On to `Cc1cc(C(F)(C(F)(F)F)C(F)(F)F)ccc1NC(=O)c1cccc(I)c1C(=O)NC(C)(C)CS(C)(=O)=O`, for which the Potency entry is “inactive”.

As for `O=[N+]([O-])c1c2ccccc2cc2ccccc12`, the Potency is 31.3 µM (active). In the case of `CCCN(CCC)CCc1c[nH]c2ccccc12`, the Potency entry was “inactive”. Same read-out and setting: the same measure for `CC(C)OS(C)(=O)=O`: “inactive”; for `N#CNC#N`: “inactive”. Same read-out and setting: the value for `C[C@@H]1O[C@@H](O[C@H]2C[C@@H](O)[C@]3(CO)[C@H]4[C@H](O)C[C@]5(C)[C@@H](C6=CC(=O)OC6)CC[C@]5(O)[C@@H]4CC[C@]3(O)C2)[C@H](O)[C@H](O)[C@H]1O` was “inactive”; that for `CCOCn1c(-c2ccc(Cl)cc2)c(C#N)c(Br)c1C(F)(F)F` was “inactive”.

Test system in another assay: not listed separately
Description: qHTS assay to identify small molecule agonists of the constitutive androstane receptor (CAR) signaling pathway - cell viability counter screen (AID 1224836). Note: nearly all actives have a fitted effect of over 45% in size. As to conditions: HepG2-CYP2B6-hCAR viability, CellTiter-Fluor, 23 h, PK11195 added to every well; series mostly up to 92.4 µM. The essentials:
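23 h treatment, 37 C, 5% CO2. Cell line: HepG2 stably expressing hCAR with a CYP2B6-2.2kb construct. Co-treatment: PK11195, 0.75 uM final. Read-out: CellTiter-Fluor fluorescence intensity.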
As to `CCOC(=O)C1(c2ccccc2)CCN(CCC(C#N)(c2ccccc2)c2ccccc2)CC1`, the Potency result was “inactive”. Same read-out and setting: the same measure for `FC(Cl)(Cl)Cl`: “inactive”; for `CC(=O)Nc1ccc2c(c1)Cc1ccccc1-2`: “inactive”. On the same count and under the same terms, the value for `Cc1c(Cl)c(=O)oc2cc(OP(=O)(OCCCl)OCCCl)ccc12` was “inactive”; that for `CC(C)[C@H](C(=O)OC(C#N)c1cccc(Oc2ccccc2)c1)c1ccc(OC(F)F)cc1` (stereo not given in full) was “inactive”; that for `CCOC(=O)OC1=C(c2cc(C)ccc2C)C(=O)NC12CCC(OC)CC2` (stereo not given) was “inactive”. On the same count and under the same terms, the value for `C[C@H]1CC[C@@H]2[C@@H](C)[C@H]3[C@H](C[C@H]4[C@@H]5CC=C6CC(O[C@@H]7O[C@H](CO)[C@H](O)[C@H](O[C@@H]8O[C@H](CO)[C@@H](O)[C@H](O)[C@H]8O)[C@H]7O[C@H]7O[C@@H](C)[C@H](O)[C@@H](O)[C@H]7O)CC[C@]6(C)[C@H]5CC[C@]34C)N2C1` (stereo not given in full) was 22.4 µM (active); that for `Clc1ccc(CCC(Cn2ccnc2)Sc2c(Cl)cccc2Cl)cc1` (stereo not given) was “inactive”. Turning to `COc1ccc(OC)c(CC(C)N)c1` (stereo not given), the Potency result is “inactive”. Same read-out and setting: the same measure for `Clc1ccc(-c2ccc(Cl)c(Cl)c2Cl)c(Cl)c1Cl`: “inactive”; for `CCN`: “inactive”; for `CCCCCCCCCCCCCN1CC(C)OC(C)C1` (stereo not given): “inactive”. On the same count and under the same terms, the same measure for `N#CCCSCCC#N`: “inactive”. Still for that read-out and setting: the value for `O=C(O)COc1nc(Cl)c(Cl)cc1Cl` was “inactive”; that for `O=C1NCN(c2ccccc2)C12CCN(CC1COc3ccccc3O1)CC2` (stereo not given) was “inactive”. `c1ccc2cc3c(cc2c1)-c1cccc2cccc-3c12`: the Potency result is “inactive”.

Turning to `CCCN(CC)CC1COC2(CCC(C(C)(C)C)CC2)O1` (stereo not given), the Potency result was “inactive”. Take `CC(C)(C)OO`: the Potency entry was “inactive”.

With `ClC1=C(Cl)C2(Cl)C3C(Cl)C=CC3C1(Cl)C2(Cl)Cl` (stereo not given), the Potency entry was “inactive”.

As for `NNC(=O)c1ccccc1`, the Potency entry is “inactive”. On the same count and under the same terms, the same measure for `Fc1cccc(Cl)c1CCl`: “inactive”; for `OC(c1ccc(Cl)cc1)(c1ccc(Cl)cc1)C(Cl)(Cl)Cl`: “inactive”. Consider `N#CC(Cl)Cl`, for which the Potency result was “inactive”. Take `c1ccc2c(c1)[nH]c1cnccc12`: the Potency result is “inactive”. The same measure, in the same setting: the value for `Cc1ccc(OP(=O)(Oc2ccccc2)Oc2ccccc2)cc1` was “inactive”. Still for that read-out and setting: the value for `FC(F)(F)c1cccc(C2=CCN(CCc3ccc4ccccc4c3)CC2)c1` was “inactive”. On the same count and under the same terms, the value for `BrC(Br)Br` was “inactive”.

`Cc1cc(C(F)(C(F)(F)F)C(F)(F)F)ccc1NC(=O)c1cccc(I)c1C(=O)NC(C)(C)CS(C)(=O)=O`: the Potency result was “inactive”. `CCCN(CCC)CCc1c[nH]c2ccccc12`: the Potency result is “inactive”. With `CC(C)OS(C)(=O)=O`, the Potency entry is “inactive”.

For the molecule `N#CNC#N`, the Potency entry is “inactive”. Take `C[C@@H]1O[C@@H](O[C@H]2C[C@@H](O)[C@]3(CO)[C@H]4[C@H](O)C[C@]5(C)[C@@H](C6=CC(=O)OC6)CC[C@]5(O)[C@@H]4CC[C@]3(O)C2)[C@H](O)[C@H](O)[C@H]1O`: the Potency is 231 nM (active) and 266 nM (active).

With `CCOCn1c(-c2ccc(Cl)cc2)c(C#N)c(Br)c1C(F)(F)F`, the Potency was 4.33 µM (active).
